Reference: ChEMBL document CHEMBL3988442, “University of Dundee, Small-Polar-MMV Screening Library” (2021)
Among all 48,000 compounds or so, about 13,000 (27%) showed an effect of 50% or more. The list shows a part of the results.

Test system: Wolbachia pipientis
Assay: Anti-Wolbachia Cell-Based Screen
Assay type: functional
Design: scale not given: in the data most compounds retested in dose-response had high values
Details: 5 µM

How did the “Percent Effect” value turn out when CCN(CC)c1ccc(C2C3=C(COC3=O)Nc3[nH]nc(C)c32)cc1 (stereo not drawn) was run?
Its value is 4.109%.

With Cc1oc(-c2ccco2)nc1CC(=O)N1CCC(CCO)C1 (stereo not drawn) as the compound, how does the “Percent Effect” value read?
Its value is 7.972%.

CCc1ccc2nc(NCCOCCO)cc(C)c2c1 was tested. Which “Percent Effect” value did it give?
Its value is 107.5%.

For Cc1ccc(C(=O)N2CCO[C@H]3[C@H](OCc4ccccn4)CC[C@@H]32)o1.O=C(O)C(F)(F)F, which “Percent Effect” value is on record?
Its value is -0.009897%.

For CN(CCC1CCCCO1)c1nncc(-c2ccccc2)n1 (stereo not drawn), which “Percent Effect” value is on record?
Its value is 3.225%.

How did the “Percent Effect” value turn out when CC(C)CN(Cc1ccsc1)C(=O)CCCn1cncn1 was run?
The value was 5.825%.

How did the “Percent Effect” value turn out when Cc1n[nH]c(C)c1CC(=O)N1CCC2(CC1)CN(C)CCN2C was run?
Its value is -2.947%.

With Cc1cccc(-c2ncc(CNC(C)CO)cn2)c1 (stereo not drawn) as the compound, how does the “Percent Effect” value read?
The value was -5.698%.

How did the “Percent Effect” value turn out when CN(C)c1cc(CNC(=O)c2cnccn2)ccn1 was run?
Its value is 139.9%.

How did the “Percent Effect” value turn out when Cc1nn(C)c2nc(N(C)CCN(C)C3CCCC3)sc12 was run?
The value was -5.269%.

With CCc1nnsc1C(=O)N1CCCN(Cc2cnn(C)c2)CC1 as the compound, how does the “Percent Effect” value read?
Its value is 1.125%.

How did the “Percent Effect” value turn out when CC(=O)Nc1nc(CN2CCCC2Cn2cccn2)cs1 (stereo not drawn) was run?
The value was -22.51%.

How did the “Percent Effect” value turn out when Cc1cnc(C(=O)NCC2Cc3ccccc3O2)cn1 (stereo not drawn) was run?
Its value is -10.72%.

With O=C1NCCCCC1NS(=O)(=O)N1CCCCCC1 (stereo not drawn) as the compound, how does the “Percent Effect” value read?
Its value is 41.49%.

How did the “Percent Effect” value turn out when CCc1nc(C)sc1CN1CC[C@@](O)(C2CCOCC2)[C@H](C)C1 was run?
The value was 107.2%.

For Cc1cccc(S(=O)(=O)N2CC[C@H]3[C@H]2CCN3c2ncccn2)c1.O=C(O)C(F)(F)F, which “Percent Effect” value is on record?
Its value is -3.796%.

How did the “Percent Effect” value turn out when CCCc1noc(C(C)N2CCN(CCn3ccccc3=O)CC2)n1 (stereo not drawn) was run?
Its value is -12.82%.

Cc1ccc2c(c1)OC(C)(C)CC2NC(=O)C1CCN(C)CC1 (stereo not drawn) was tested. Which “Percent Effect” value did it give?
The value was -0.1155%.

Which “Percent Effect” value does the source give for Cc1ccc(OCCC(=O)NC(C)c2ccncc2)cc1 (stereo not drawn) here?
Its value is -14.45%.

CCOCC1CN(Cc2ccc3c(c2)OCO3)Cc2ncn(C)c21 (stereo not drawn) was tested. Which “Percent Effect” value did it give?
Its value is 101.2%.

How did the “Percent Effect” value turn out when O=c1cc(N2CCNCC2)cnn1Cc1noc(C2CCCC2)n1 was run?
Its value is 5.676%.

How did the “Percent Effect” value turn out when O=C(c1ccncc1)N1CCC2(COc3ncccc3S(=O)(=O)N2)C1 (stereo not drawn) was run?
Its value is 101.3%.

Which “Percent Effect” value does the source give for CCOc1cccc(CNC(=O)CN2CCC3(CCOC3)C2)c1 (stereo not drawn) here?
Its value is -4.928%.
